The source of these data is PubChem BioAssay.

Test [1] is described as follows: antimalarial activity against Dd2 strain (AID 2302;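 active = growth inhibition above 50% at the single 2 µM test dose, taken to imply half-maximal potency below 2 µM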;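 also: 0% = DMSO untreated growth and 100% = chloroquine plus artemisinin killed control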). The note with it: P. falciparum Dd2 in RBCs, LDH growth readout, 72 h; at 2 µM; stronger effect = higher value.
Test [2] can be described thus: human hepatoma cell viability loss – ATP luminescence, cytotoxicity control for P. falciparum antimalarial project, primary screen (AID 2303;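 active = inhibition above 50%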;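 also: 0% = DMSO wells and 100% = digitonin-killed cells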). Conditions: HepG2 viability, 24-48 h, at 10 µM, stronger effect = higher value.
Test [3] addresses L-lactate dehydrogenase (Plasmodium falciparum (isolate CDC / Honduras)) (UniProt Q27743). In words: PfLDH activity inhibition – cell lysate, 3D7 strain, counter-screen for P. falciparum growth inhibition project (AID 2304).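 Also: 0% = vehicle and 100% = reference inhibitor.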 Conditions: P. falciparum 3D7 crude extract, LDH APAD/NBT absorbance; at 2 µM; stronger effect = higher value.
Test [4] in a line: inhibition of 3D7 malaria parasite growth – strain 3D7 (AID 2306).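 Also: 0% = DMSO wells and 100% = chloroquine plus artemisinin control wells.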 The note with it: P. falciparum 3D7 erythrocytic growth, LDH absorbance, 72 h; at 2 µM; stronger effect = higher value.
Test [5] concerns the target Calcium-dependent protein kinase 1 (Plasmodium falciparum (isolate 3D7)) (UniProt P62344). In words: PfCDPK1 kinase inhibitors, biochemical, TCAMS library (AID 1159585; cut-off not given, nearly all actives have IC50 up to about 0.98 µM;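 also: inhibitors leave more ATP so luminescence rises with inhibition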). Conditions: recombinant PfCDPK1, Kinase-Glo ATP depletion luminescence. Background: Kinase-Glo measures the ATP left after a reaction by luminescence.
Test [6] concerns the target Plasmodium falciparum protein kinase 6 (PK6, PF3D7_1337100) (UniProt Q8IDW1). In words: PfPK6 kinase inhibitors, biochemical, TCAMS library (AID 1159586). Conditions: recombinant PfPK6, Kinase-Glo ATP depletion luminescence.
Test [7] deals with Protein kinase 7 (PK7), Plasmodium falciparum 3D7 (PF3D7_0213400) (UniProt Q7YTF7). In words: inhibition of Plasmodium PK7 catalytic activity – biochemical, TCAMS antimalarial set, Kinase-Glo luminescence (AID 1159587). The note with it: recombinant PfPK7, Kinase-Glo ATP depletion luminescence.
Protein kinase 7 (PK7), Plasmodium falciparum 3D7 (PF3D7_0213400), sequence (Q7YTF7 1-343): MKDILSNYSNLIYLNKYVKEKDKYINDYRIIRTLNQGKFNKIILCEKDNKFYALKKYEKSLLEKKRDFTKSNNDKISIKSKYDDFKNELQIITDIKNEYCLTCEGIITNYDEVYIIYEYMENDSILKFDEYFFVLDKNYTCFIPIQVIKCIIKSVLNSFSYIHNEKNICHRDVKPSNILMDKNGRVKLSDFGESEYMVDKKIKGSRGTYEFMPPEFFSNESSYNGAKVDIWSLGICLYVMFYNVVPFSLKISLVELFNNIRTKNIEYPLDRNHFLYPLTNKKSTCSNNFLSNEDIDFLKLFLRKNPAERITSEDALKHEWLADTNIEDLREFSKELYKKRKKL
Test [8] concerns the target Calcium-dependent protein kinase 4 (Plasmodium falciparum (isolate 3D7)) (UniProt Q8IBS5). In words: PfCDPK4 kinase inhibitors, biochemical, TCAMS library (AID 1159588; cut-off not given, nearly all actives have IC50 up to about 0.91 µM). Conditions: recombinant PfCDPK4, Kinase-Glo ATP depletion luminescence.

Structures are written as SMILES. A number with no mark means an inactive call. For some of these results: Results with a measured potency or affinity are listed apart. Calls of active or inactive are those of the source. Unless noted, no rule for the calls is given here.

Calcium-dependent protein kinase 1 (Plasmodium falciparum (isolate 3D7)), sequence (P62344 whole entry, looked up): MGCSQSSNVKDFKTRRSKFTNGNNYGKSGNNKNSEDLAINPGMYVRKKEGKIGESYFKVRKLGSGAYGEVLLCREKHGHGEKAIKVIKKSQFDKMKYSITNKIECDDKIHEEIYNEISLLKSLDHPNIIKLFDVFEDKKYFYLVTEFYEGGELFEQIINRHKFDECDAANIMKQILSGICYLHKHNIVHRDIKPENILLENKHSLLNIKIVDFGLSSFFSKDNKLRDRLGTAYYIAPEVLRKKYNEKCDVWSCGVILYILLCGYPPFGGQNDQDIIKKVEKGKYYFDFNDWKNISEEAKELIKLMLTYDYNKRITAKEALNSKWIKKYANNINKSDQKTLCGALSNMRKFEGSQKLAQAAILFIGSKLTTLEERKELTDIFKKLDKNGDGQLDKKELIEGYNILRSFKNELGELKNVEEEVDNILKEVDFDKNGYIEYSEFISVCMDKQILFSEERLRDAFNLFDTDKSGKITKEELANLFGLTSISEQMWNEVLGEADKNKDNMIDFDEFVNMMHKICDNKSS
Plasmodium falciparum protein kinase 6 (PK6, PF3D7_1337100), sequence (Q8IDW1 1-305): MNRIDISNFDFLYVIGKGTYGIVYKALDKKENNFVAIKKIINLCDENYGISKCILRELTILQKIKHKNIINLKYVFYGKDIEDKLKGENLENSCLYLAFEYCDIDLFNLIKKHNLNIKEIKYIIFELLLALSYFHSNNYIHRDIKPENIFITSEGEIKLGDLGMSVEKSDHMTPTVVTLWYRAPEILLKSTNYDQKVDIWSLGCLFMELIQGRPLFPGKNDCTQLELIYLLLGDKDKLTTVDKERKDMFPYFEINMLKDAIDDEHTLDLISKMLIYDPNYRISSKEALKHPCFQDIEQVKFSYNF
Calcium-dependent protein kinase 4 (Plasmodium falciparum (isolate 3D7)), sequence (Q8IBS5 whole entry, looked up): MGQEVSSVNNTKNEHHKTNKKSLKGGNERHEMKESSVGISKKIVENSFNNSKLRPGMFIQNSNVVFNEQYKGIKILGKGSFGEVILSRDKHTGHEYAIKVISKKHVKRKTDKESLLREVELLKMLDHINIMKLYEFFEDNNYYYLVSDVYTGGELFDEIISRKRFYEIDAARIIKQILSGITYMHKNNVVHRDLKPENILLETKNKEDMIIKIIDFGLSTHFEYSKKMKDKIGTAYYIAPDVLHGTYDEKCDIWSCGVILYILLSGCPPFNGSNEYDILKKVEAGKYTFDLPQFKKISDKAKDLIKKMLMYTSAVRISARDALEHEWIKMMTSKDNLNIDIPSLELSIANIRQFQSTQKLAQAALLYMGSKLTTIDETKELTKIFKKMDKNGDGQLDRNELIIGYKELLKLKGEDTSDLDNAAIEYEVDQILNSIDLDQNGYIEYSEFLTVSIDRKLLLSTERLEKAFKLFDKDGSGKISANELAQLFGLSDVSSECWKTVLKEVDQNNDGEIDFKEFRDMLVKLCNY
L-lactate dehydrogenase (Plasmodium falciparum (isolate CDC / Honduras)), sequence (Q27743 whole entry, looked up): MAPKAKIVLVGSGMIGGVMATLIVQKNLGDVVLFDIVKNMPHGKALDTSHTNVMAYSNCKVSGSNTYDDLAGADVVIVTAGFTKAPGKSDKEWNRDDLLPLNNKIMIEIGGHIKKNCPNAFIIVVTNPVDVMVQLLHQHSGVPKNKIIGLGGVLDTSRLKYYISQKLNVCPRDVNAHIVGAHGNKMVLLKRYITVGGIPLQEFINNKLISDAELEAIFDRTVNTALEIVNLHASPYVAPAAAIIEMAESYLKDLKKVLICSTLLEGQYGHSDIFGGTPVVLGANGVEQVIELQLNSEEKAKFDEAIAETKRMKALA

As to `CCCNCc1ccc(-c2ccc(CN(CCOC)C(=O)c3ccco3)cc2)nc1`, the growth inhibition is 21% in test [1] and 91% (active) in test [4]. For the same compound, the inhibition (as a rule, the change of the read-out against control, counted positive when it falls) was 1% in test [2] and -7% in test [3]. Moreover, the result in test [5], in test [6], in test [7] and in test [8] was inactive.
`O=C(N[C@@H](CC1CCCCC1)C(=O)NCc1cccc(C(F)(F)F)c1)c1ccc(O)c(-c2ccc(Cl)c(Cl)c2)c1`: the growth inhibition in test [1] was 100% (active); in test [4], 98% (active). Moreover, the results for the inhibition in test [2] and in test [3] were -5% and 5%, respectively. Further, the outcome in test [5], in test [6], in test [7] and in test [8] was inactive.
As to `O=C(/C=C/c1ccc(Cl)c(Cl)c1)NCCCCCN1CCC(NC(=O)Nc2ccc(Cl)c(Cl)c2)CC1`, the growth inhibition was 1% in test [1] and 102% (active) in test [4]. Besides, the inhibition was 23% in test [2] and 0% in test [3]. The result in test [5], in test [6], in test [7] and in test [8] was inactive.
Take `Cc1noc(C)c1-c1ccc2c(Nc3ccccc3C(C)(C)C)c(C(=O)NC3CCCC3)cnc2c1`: the growth inhibition is 79% (active) in test [1] and 93% (active) in test [4]. The inhibition in test [2] is 27%; in test [3] it was -3%. The outcome in test [5], in test [6], in test [7] and in test [8] was inactive.
With `N#Cc1ccc(-c2ccc(C(=O)NCCCCN3CCC(c4ccncc4)CC3)cc2)cc1`, the growth inhibition in test [1] was 16%; in test [4] it was 94% (active). For the same compound, the inhibition in test [2] was 34%; in test [3], -3%. The outcome in test [5], in test [6], in test [7] and in test [8] was inactive.
As for `CC(C)C(C(=O)n1ncc2c3c(N)nc(N)nc3ccc21)C(C)C`, the growth inhibition was 8% in test [1] and 98% (active) in test [4]. The inhibition in test [2] is 67% (active); in test [3], -8%. In addition, the result in test [5], in test [6], in test [7] and in test [8] was inactive.
On to `COc1ccc(CN(C)CCCOc2ccc(NC(=O)c3cccc4c(=O)c5cccc(F)c5[nH]c34)cc2)cc1OC`, for which the results for the growth inhibition in test [1] and in test [4] were 96% (active) and 100% (active), respectively. The inhibition in test [2] was 6%; in test [3], -3%. In addition, the result in test [5], in test [6], in test [7] and in test [8] was inactive.
`Cc1c(-c2ccc(C(=O)NC3CC(C)(C)NC(C)(C)C3)cc2)[nH]c2cc(Cl)c(Cl)cc12`: the growth inhibition in test [1] was 68% (active); in test [4], 98% (active). The values for the inhibition in test [2] and in test [3] were 34% and 0%, respectively. The outcome in test [5], in test [6], in test [7] and in test [8] was inactive.
For the compound `CC1CCCCC1N(C)C1CCN(CCCNC(=O)C=Cc2cccc(C(F)(F)F)c2)CC1` (stereo not given), the growth inhibition in test [1] is 17%; in test [4], 100% (active). Moreover, the inhibition in test [2] is 47%; in test [3], -2%. The outcome in test [5], in test [6], in test [7] and in test [8] was inactive.
As for `O=C(NCc1ccc(C(=O)NC2CCCCCC2)cc1)c1ccc(O)c(-c2ccc(Cl)c(Cl)c2)c1`, the figures for the growth inhibition in test [1] and in test [4] were 21% and 83% (active), respectively. Further, the results for the inhibition in test [2] and in test [3] were -1% and -3%, respectively. The outcome in test [5], in test [6], in test [7] and in test [8] was inactive.
On to `CC(C)CNCc1cccc(-c2cccc(CNC3CCN(Cc4ccccc4)CC3)c2)c1`, for which the growth inhibition was 99% (active) in test [1] and 102% (active) in test [4]. Further, the inhibition in test [2] was 32%; in test [3], -2%. Further, the outcome in test [5], in test [6], in test [7] and in test [8] was inactive.
On to `COc1ccc2nccc([C@@H](O)CN3CCC(NCCOc4cccc(C(F)(F)F)c4)CC3)c2c1`, for which the growth inhibition was 74% (active) in test [1] and 102% (active) in test [4]. Also, the inhibition in test [2] was 16%; in test [3], 3%. Moreover, the outcome in test [5], in test [6], in test [7] and in test [8] was inactive.
Regarding `COc1ccc2nc3cc(Cl)ccc3c(N)c2c1`, the growth inhibition in test [1] is 100% (active); in test [4], 102% (active). Moreover, the inhibition in test [2] was 100% (active); in test [3] it was -5%. The result in test [5], in test [6], in test [7] and in test [8] was inactive.
Take `CC(C)CCCC(C)(C)NC[C@@H](O)[C@H](Cc1ccccc1)NC(=O)c1cccc(OCC2CC2)c1`: the growth inhibition is 91% (active) in test [1] and 96% (active) in test [4]. Moreover, the inhibition is 99% (active) in test [2] and 3% in test [3]. The outcome in test [5], in test [6], in test [7] and in test [8] was inactive.
On to `COc1ccc(NC(=O)/C=C/c2cc(F)cc(C(F)(F)F)c2)cc1OCCN(C(C)C)C(C)C`, for which the growth inhibition is 21% in test [1] and 97% (active) in test [4]. Moreover, the figures for the inhibition in test [2] and in test [3] were 18% and -3%, respectively. In addition, the result in test [5], in test [6], in test [7] and in test [8] was inactive.
With `NC1=NC2(CCCCC2)N(OCCOc2ccc(Cc3ccccc3)cc2)C(N)=N1`, the growth inhibition in test [1] is 22%; in test [4], 86% (active). For the same compound, the inhibition in test [2] was 34%; in test [3], 2%. Also, the result in test [5], in test [6], in test [7] and in test [8] was inactive.
Consider `Cc1cc2nc(-c3ccc(C(=O)NCCCc4ccccc4)cc3)[nH]c2cc1C`, for which the growth inhibition in test [1] was 5%; in test [4], 91% (active). The inhibition in test [2] was 7%; in test [3] it was -2%. Further, the outcome in test [5], in test [6], in test [7] and in test [8] was inactive.
As for `O=C(/C=C/c1ccc(Cl)c(Cl)c1)NCCCCCN1CCCN(C(=S)Nc2ccc(Cl)c(Cl)c2)CC1`, the growth inhibition in test [1] is -3%; in test [4], 96% (active). Further, the inhibition in test [2] was 16%; in test [3], -3%. In addition, the outcome in test [5], in test [6], in test [7] and in test [8] was inactive.
In the case of `CC(C)c1cc(Oc2c(I)cc(CCN=C(N)N)cc2I)ccc1O`, the growth inhibition in test [1] is 54% (active); in test [4], 98% (active). Further, the results for the inhibition in test [2] and in test [3] were 19% and 3%, respectively. In addition, the outcome in test [5], in test [6], in test [7] and in test [8] was inactive.
Consider `COc1cccc(CNC(=O)c2cccc(-c3cccc(CN4CCC(N5CCCC5)CC4)c3)n2)c1`, for which the growth inhibition is 76% (active) in test [1] and 100% (active) in test [4]. Also, the inhibition is 22% in test [2] and 1% in test [3]. For the same compound, the outcome in test [5], in test [6], in test [7] and in test [8] was inactive.
